{"source": "PubChem BioAssay (Tox21)", "note": "Records with an inconclusive call do not appear. Calls of active or inactive are those of the source. The call rests on the fitted dose curve. Positions of bridges follow the written chain, without caps; N, C: chain ends. Non-standard residues stand in square brackets, D forms with d. Residues, ends and D or L forms follow the SMILES beside them. hArg = N=C(N)NCCCC[C@H](N)C(=O)O; Mpa = O=C(O)CCS", "data": [{"experiment": "qHTS assay for small molecule agonists of the p53 signaling pathway (AID 651631); further: nearly all actives have a fitted effect of over 15% in size", "details": "HCT-116 p53RE-bla reporter, beta-lactamase FRET ratio, 16 h; series mostly up to 73.3 µM", "from_the_text": "U.S. Tox21 Program National Center for Advancing Translational Sciences [NCATS] NIH Chemical Genomics Center [NCGC] U.S. Environmental Protection Agency [EPA] National Institutes of Environmental Health Sciences [NIEHS] National Toxicology Program [NTP] U.S. Food and Drug Administration [FDA] Tox21 Assay Overview: p53, a tumor suppressor protein, is activated following cellular insult, including DNA damage and other cellular stresses. The activation of p53 regulates cell fate by inducing DNA repair, cell cycle arrest, apoptosis, or cellular senescence. The activation of p53, therefore, is a good indicator of DNA damage and other cellular stresses. The CellSensor p53RE-bla HCT-116 cell line (Invitrogen) contains a stably integrated beta-lactamase reporter gene under control of the p53 response elements. The activation of the reporter gene under culture conditions can be detected by fluorescence intensity. This cell line was used to screen the Tox21 compound library in a 1536-well plate format and to identify agonists that activate the p53 signaling pathway.\nTox21 Assay Protocol Summary: The p53RE-bla cells were dispensed at 4,000 cells/5 ul/well in 1536-well black wall/clear bottom plates using a Multidrop dispenser. After the assay plates were incubated at a 37 C/5% CO2 incubator for 5 hours, 23 nL of compounds dissolved in DMSO, positive controls or DMSO only was transferred to the assay plate by a pin tool. The plates were incubated at 37 C for 16 hours. After 1 uL of LiveBLAzerTM B/G FRET substrate was added using a Flying Reagent Dispenser, the plates were incubated at room temperature for 2 hours, and fluorescence intensity was measured by an Envision plate reader.", "values": [{"smiles": "CCc1occc(=O)c1O", "outcome": "inactive"}, {"smiles": "CC(=O)C(C)O", "note": "(stereo not given)", "outcome": "inactive"}, {"smiles": "CC1=C(O)C(=O)C(C)O1", "note": "(stereo not given)", "outcome": "inactive"}, {"smiles": "CCO[Si](CC)(OCC)OCC", "outcome": "inactive"}, {"smiles": "CCn1cc(C(=O)O)c(=O)c2cnc(N3CCCC3)nc21", "outcome": "inactive"}, {"smiles": "CC1OCCC1=O", "note": "(stereo not given)", "outcome": "inactive"}, {"smiles": "O=C(Cl)c1ccccc1[N+](=O)[O-]", "outcome": "inactive"}, {"smiles": "C=CCCCCCCCC", "outcome": "inactive"}, {"smiles": "CC1(C)Cc2cccc(N)c2O1", "outcome": "inactive"}, {"smiles": "CCCCOCCOC(=O)COc1ccc(Cl)cc1Cl", "outcome": "inactive"}, {"smiles": "CC(C)(C)NC[C@H](O)COc1cccc2c1CCCC2=O", "outcome": "inactive"}, {"smiles": "NCCOCCN", "outcome": "inactive"}, {"smiles": "CC(=O)CC(=O)OC(C)(C)C", "outcome": "inactive"}, {"smiles": "Cn1nnc2c(C(N)=O)ncn2c1=O", "outcome": "inactive"}, {"smiles": "CCCCOC(=O)[C@H](C)O", "outcome": "inactive"}, {"smiles": "CC(=O)OCC(=O)Nc1cc(C#N)cc(NC(=O)COC(C)=O)c1Cl", "outcome": "inactive"}, {"smiles": "CCC(=O)CC", "outcome": "inactive"}, {"smiles": "CC(=O)O[Si](C)(OC(C)=O)OC(C)=O", "outcome": "inactive"}, {"smiles": "Cc1cc(-c2ccccc2)nnc1NCCN1CCOCC1", "outcome": "inactive"}, {"smiles": "Nc1nnnn1-c1ccccc1", "outcome": "inactive"}, {"smiles": "O=C(O)[C@H](O)c1ccccc1", "outcome": "inactive"}, {"smiles": "Nc1nc(-c2ccccc2)c(Br)c(=O)[nH]1", "outcome": "inactive"}, {"smiles": "CCCCCCCCCOC(=O)c1ccccc1C(=O)OCCCCCCCCC", "outcome": "inactive"}, {"smiles": "O=C(O)CCCCCC(=O)O", "outcome": "inactive"}, {"smiles": "CSc1cnccn1", "outcome": "inactive"}, {"smiles": "Cc1ccnc(N)c1", "outcome": "inactive"}, {"smiles": "NC(=O)[C@@H]1CSSCCC(=O)N[C@@H](CCCCN=C(N)N)C(=O)NCC(=O)N[C@@H](CC(=O)O)C(=O)N[C@@H](Cc2c[nH]c3ccccc23)C(=O)N2CCC[C@H]2C(=O)N1", "note": "([Mpa][hArg]GDWPC-NH2; disulfide 1-7)", "outcome": "inactive"}, {"smiles": "C=CC(=O)OCC1CCCO1", "note": "(stereo not given)", "outcome": "inactive"}, {"smiles": "O=[N+]([O-])c1c(Cl)cc(Cl)cc1Cl", "outcome": "inactive"}, {"smiles": "CCC(C)C(=O)OCCc1ccccc1", "note": "(stereo not given)", "outcome": "inactive"}, {"smiles": "Cc1cc(C)c(C(=O)O)c(C)c1", "outcome": "inactive"}, {"smiles": "CC1CCc2c(N3CCC(O)CC3)c(F)cc3c(=O)c(C(=O)O)cn1c23", "note": "(stereo not given)", "outcome": "inactive"}, {"smiles": "NCC1(Cc2noc(=O)[nH]2)CCCCC1", "outcome": "inactive"}, {"smiles": "C=CCSSCCC", "outcome": "inactive"}, {"smiles": "CCCCCCC1(C)CCC(=O)O1", "note": "(stereo not given)", "outcome": "inactive"}, {"smiles": "CCCCCCCCCCOC(C)=O", "outcome": "inactive"}, {"smiles": "Cc1ccc2c(c1)C(=O)c1ccccc1C2=O", "outcome": "inactive"}, {"smiles": "CCCCOC(=O)C(C)O", "note": "(stereo not given)", "outcome": "inactive"}, {"smiles": "COC(C)(OC)OC", "outcome": "inactive"}, {"smiles": "OCC1CCC(CO)CC1", "note": "(stereo not given)", "outcome": "inactive"}]}]}
